# Compound activity: PubChem BioAssay, The Scripps Research Institute Molecular Screening Center
# Rows were chosen to be rich in hits. Some 2.6% of all compounds tested hit in one or more screens of this group.
# GPR7 antag – GPR7 receptor antagonists, primary screen, cell-based, fluorescence, single concentration; GPR7-expressing cells, fluorescence antagonist assay; inhibition, % at 4.4 µM; 290,000 tested, 1.1% active; in the data active = inhibition above about 16%, passing the limit was not always enough;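 note: cells stimulated with the agonist NPW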
# Target sequence (P48145 whole entry, looked up): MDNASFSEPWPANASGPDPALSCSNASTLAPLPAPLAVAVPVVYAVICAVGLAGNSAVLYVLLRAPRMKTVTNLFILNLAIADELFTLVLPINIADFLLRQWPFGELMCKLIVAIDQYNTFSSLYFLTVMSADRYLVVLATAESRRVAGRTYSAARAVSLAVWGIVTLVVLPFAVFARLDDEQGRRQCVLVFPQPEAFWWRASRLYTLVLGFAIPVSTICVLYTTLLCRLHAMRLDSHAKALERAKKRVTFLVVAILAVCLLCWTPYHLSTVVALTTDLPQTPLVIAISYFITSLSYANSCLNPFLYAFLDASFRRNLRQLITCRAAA
# KLF5 inhibitor – KLF5 expression inhibitors, primary screen, DLD-1 cells, luminescence; AID 1700, 2009; inhibition, % at 5 µM; 290,000 tested, 0.23% active; DLD-1 KLF5 promoter-luciferase reporter;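 active = inhibition above a per-plate limit of that plate's mean compound inhibition plus 3 SD, cut at about 60% in these data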;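 note: higher means less KLF5 promoter-driven luciferase light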
# Ba/F3 V617F tox – reduced viability of JAK2V617F-dependent Ba/F3 cells, primary screen, JAK2V617F inhibitor project, cell-based, Ba/F3 EpoR-JAK2V617F, luminescence; inhibition, % at 5.6 µM; ATP luminescence; 220,000 tested, 1.1% active;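 active = inhibition above the campaign mean plus 3 SD over all tested compounds, cut at about 24% in these data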;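 note: cytokine-independent growth of Ba/F3 cells driven by EpoR plus mutant JAK2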
# IEC-6 tox – cytotoxicity in IEC-6 intestinal epithelial cells, primary screen, cytotoxicity control for KLF5 inhibitor project, cell-based, luminescence; IEC-6 cytotoxicity, luminescence viability; inhibition, % at 5 µM; 290,000 tested, 0.78% active; AID 1825, 2009
# BaF3 tox – parental Ba/F3 cell viability inhibition, counter-screen for JAK2V617F inhibitor project, murine pro-B, CellTiter-Glo luminescence | 220,000 tested, 1.1% active | CellTiter-Glo ATP luminescence | inhibition, % at 5.6 µM | AID 1486, 2009;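 active = inhibition above a per-campaign cutoff, the mean inhibition of all tested compounds plus 3 SD, cut at about 27% in these data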
# DNA FID counter – compounds displacing fluorescent DNA intercalator, primary screen, artefact control for HCV NS3 helicase inhibitor project, biochemical, FID fluorescence; AID 1845, 2009; DNA fluorescent intercalator displacement; 290,000 tested, 0.17% active; inhibition, % at 7.9 µM; in the data active = inhibition above about 37%;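 note: higher means more ethidium bromide displaced from hairpin DNA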
# GPR7 antag cf – GPR7 receptor antagonists, confirmation, cell-based, fluorescence, single concentration | GPR7-expressing cells, calcium fluorescence antagonist mode | shares compounds with GPR7 antag | AID 1952, 2009 | 2,400 tested, 52% active | inhibition, % at 4.4 µM; in the data active = inhibition above about 24%;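 note: stimulated with the GPR7 agonist NPW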
# MCHR1 antag – MCHR1 antagonists in cells, counter-screen for GPR7 antagonist project, cell-based, fluorescence, human; shares compounds with GPR7 antag; MCHR1-expressing cells, fluorescence antagonist assay; inhibition, % at 4.4 µM; 2,400 tested, 62% active; AID 2148, 2009
# Numbers stand for hits; - = inactive; . = no result given. Cut-off read from the data, not from the text of the source, unless noted: active = inhibition above about 22%; inactive = the rest.
SMILES,GPR7 antag,KLF5 inhibitor,Ba/F3 V617F tox,IEC-6 tox,BaF3 tox,DNA FID counter,GPR7 antag cf,MCHR1 antag
O=C(NCc1cccnc1)c1ccc(COc2cccc3ccccc23)o1,31.9,-,-,-,-,-,44.5,43.0
CCCCNC(=S)NNC(=O)c1ccc(Br)o1,-,-,-,-,-,-,.,.
O=C(O)C1CCN(c2nc(-c3ccccc3)nc3c2oc2ccccc23)CC1,-,-,-,-,-,-,.,.
Cc1cc2oc(C(=O)Nc3ccc(S(=O)(=O)N4CCCC(C)C4)cc3)cc(=O)c2cc1Cl (configuration not stated),-,-,-,-,-,-,.,.
CCOCCCNC(=S)N1C2CCC1CC(NC(=O)Nc1ccc(C(=O)OCC)cc1)C2 (configuration not stated),26.3,-,-,-,-,-,-,-
CCONC(=NC)c1nonc1N,-,-,-,-,-,-,.,.
COc1ccc(Nc2nnc(-c3ccc(O)cc3)c3ccccc23)cc1,61,-,-,-,-,-,71,74
Cc1cc(NC(=O)CCN2C(=O)C3C4C=CC(C4)C3C2=O)c2ccccc2n1 (configuration not stated),-,-,-,-,-,-,.,.
COc1cccc(C(=O)Nc2sc3c(c2C(=O)O)CCCC3)c1,-,-,.,-,.,-,.,.
O=C(CCN1CCN(c2ccccc2)CC1)c1ccc(Cl)cc1,-,-,.,-,.,-,.,.
CC1=C(C(=O)Nc2ccc(Cl)cc2C(=O)N2CCC(C(N)=O)CC2)SCCO1,-,-,.,-,.,-,.,.
Cc1cc(Cl)ccc1OC(C)C(=O)Nc1ccc(S(=O)(=O)N2CCOCC2)cc1 (configuration not stated),35,-,.,-,.,-,-,26
O=c1cc(N2CCOCC2)[nH]c(=O)n1-c1ccc(Br)cc1,25,-,-,-,-,-,-,-
O=C(COC(=O)c1cc([N+](=O)[O-])ccc1N1CCOCC1)Nc1cccc(F)c1,35.1,-,.,-,.,-,-,24.3
CCCCNc1nc2ccccc2n1CC(=O)Nc1c(C)cccc1CC,33,-,-,-,-,-,32,-
Cc1ccc(NS(=O)(=O)c2ccc(C(=O)N3CC(C)OC(C)C3)cc2)cc1 (configuration not stated),37.0,-,.,-,.,-,35.7,34.6
O=C(c1ccc(N2CCN(C(=O)c3ccccc3Br)CC2)cc1)c1cccc(F)c1,28,-,.,-,.,-,-,69
Cc1ccc(NS(=O)(=O)c2ccc(C(=O)N3CCCN(C)CC3)cc2)cc1,-,-,-,-,-,-,.,.
COc1ccccc1NC(=O)CSc1nc2ccccc2n1C(C)=O,21,-,-,-,-,-,-,-
COc1ccc(NC(=S)N(CCCN2CCOCC2)Cc2ccccn2)cc1,-,-,-,-,-,-,.,.
CCOCC(=O)Nc1cc(C(=O)NCCc2ccccc2)ccc1Cl,-,-,-,-,-,-,.,.
Fc1ccccc1CSc1nnc(-c2cccs2)o1,-,-,-,-,-,-,.,.
O=C(/C=C/c1ccccc1)Nc1ccc2c(c1)OCCO2,-,-,-,-,-,-,.,.
CCOC(=O)NC(=O)/C(C#N)=C(/C)N(C)C,-,-,-,-,-,-,.,.
CCCCCCOC(=O)C[N+](C)(C)CCOC1CC2CCC1(C)C2(C)C (configuration not stated),32,-,89,-,80,-,65,63
SMILES,GPR7 antag,KLF5 inhibitor,Ba/F3 V617F tox,IEC-6 tox,BaF3 tox,DNA FID counter,GPR7 antag cf,MCHR1 antag
Cn1c2c(c(=O)n(C)c1=O)C(c1ccccc1Cl)C(C#N)=C(N)O2 (configuration not stated),-,-,-,-,-,-,.,.
NC(=O)c1ccc(-n2nnnc2SCC(=O)c2ccc(O)c(O)c2)cc1,-,-,-,-,-,-,.,.
CCN1CCN(c2ccc(S(=O)(=O)N3CCCCC3)cc2NC(=O)Cc2ccc(OC)cc2)CC1,-,-,.,-,.,-,.,.
C/C(Cl)=C\Cn1c(O)c(N=O)c2ccccc21,-,-,-,-,-,-,.,.
CC(=O)c1ccc(N2CCN(C(=O)c3cccc(Oc4ccccc4)c3)CC2)cc1,23,-,-,-,-,-,34,53
Fc1ccccc1NC(=S)NCc1ccc2c(c1)OCO2,31,-,-,-,-,-,-,-
COc1ccc(C(=O)N(C)Cc2ccc(C)o2)cc1OC1CCN(C(C)=O)CC1,23.2,-,.,-,.,-,-,36.3
CCN1C(=O)c2ccccc2S(=O)c2ccc(C(=O)NCCN(CC(C)C)CC(C)C)cc21 (configuration not stated),-,-,.,-,.,-,.,.
COc1ccc(CN2CCC(CO)(CCOc3ccccc3)CC2)c(OC)c1C,28,-,-,-,-,-,37,24
CN1CCN(c2nc3c(c(=O)n(C)c(=O)n3C)n2CCSc2nc3ccccc3s2)CC1,-,-,-,-,-,-,.,.
O=C(c1ccccc1)N(Cc1cccc(Br)c1)C1CCS(=O)(=O)C1 (configuration not stated),35,-,.,-,.,-,-,-
CCCCCC(=O)Nc1ccc(-c2nnc3n2CCCCC3)cc1,-,-,.,-,.,-,.,.
Cc1cc(/C=C(\C#N)C(=O)Nc2ccccc2)c(C)n1-c1ccc(C(=O)O)cc1,-,-,-,-,-,-,.,.
Cc1ccc(Cc2nc(-c3ccncc3)no2)cc1,24,-,-,-,-,-,-,28
CN(C)S(=O)(=O)n1cc(/C=C(\NC(=O)c2ccccc2Cl)C(=O)N2CCCC2)c2ccccc21,31,-,.,-,.,-,-,34
Cc1cc(C=O)c(C)n1-c1ccc(N2CCCC2)c([N+](=O)[O-])c1,-,-,-,-,-,-,.,.
CCc1ccc(S(=O)(=O)N2CCN(c3ncccn3)CC2)cc1,25.6,-,.,-,.,-,-,-
Cc1ccc(C)c(OCc2ccc(C(=O)NN)o2)c1,-,-,-,-,-,-,.,.
CCN(CC)C(=O)C(=O)c1cn(CC(=O)N2CCc3ccccc3C2)c2ccccc12,-,-,-,-,-,-,.,.
COc1c(Br)cc(Br)cc1/C=N/n1c(C)nnc1C,27,-,-,-,-,-,-,-
O=C1Nc2ccccc2C(=O)N2[C@H](c3ccc(F)cc3)[C@@H]3C(=O)N(Cc4ccccc4)C(=O)[C@@H]3[C@H]12,-,-,.,-,.,-,.,.
COc1ccc(OCC(=O)Nc2c(C(=O)N(CCN(C)C)Cc3ccco3)oc3ccccc23)cc1,28,-,.,-,.,41,-,35
